The record followed here is PubChem BioAssay (NCATS).

Molecules are shown by their SMILES. Inconclusive results are not listed. A call without a number means that no potency is given here. The source made the active and inactive calls. The call rests on the fitted dose curve; in most records, active means well fitted inhibition curve with a large enough effect; inconclusive means small, poorly fitted or top-dose-only effect; inactive means flat fitted curve, though single readings scatter.
Further: nearly all actives have a fitted effect of over 60% in size.

For the first assay, the system named is N140. Briefly: qHTS profiling for inhibitors of Plasmodium falciparum proliferation (AID 504749). Further: potency means the concentration at half of the fitted maximal effect. The following applies: P. falciparum in erythrocytes, SYBR Green DNA, 72 h; series mostly up to 28.7 µM. In outline: (§1)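 Three-day growth assay of blood-stage parasites in erythrocytes (0.3% parasitemia, 2.5% hematocrit) at 37 C, 5% CO2, quantified by SYBR Green DNA staining after overnight detergent lysis.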
Background: qHTS replaces the single test concentration by a dilution series.
As to `CC1OC(C)OC(C)O1` (configuration not stated), the Potency result was “inactive”.
With `O=c1[nH]c2ccccc2n1CCCN1CCC(n2c(=O)[nH]c3cc(Cl)ccc32)CC1`, the Potency was 6.31 µM (active).
For `C=C(C)[C@H]1Cc2c(ccc3c2O[C@@H]2COc4cc(OC)c(OC)cc4[C@@H]2C3=O)O1`, the Potency result was “inactive”.

A further assay deals with P93_24. The description is as above. Particulars: P. falciparum in erythrocytes, SYBR Green DNA, 72 h; series mostly up to 28.7 µM. In outline:
as §1
For `CC1OC(C)OC(C)O1` (configuration not stated), the Potency result was “inactive”.
Regarding `O=c1[nH]c2ccccc2n1CCCN1CCC(n2c(=O)[nH]c3cc(Cl)ccc32)CC1`, the Potency is 5.01 µM (active).
With `C=C(C)[C@H]1Cc2c(ccc3c2O[C@@H]2COc4cc(OC)c(OC)cc4[C@@H]2C3=O)O1`, the Potency entry was “inactive”.

For a further assay, the system named is P94_40. Described as above. Particulars: P. falciparum in erythrocytes, SYBR Green DNA, 72 h; series mostly up to 28.7 µM. In outline:
as §1
Take `CC1OC(C)OC(C)O1` (configuration not stated): the Potency entry was “inactive”.
As to `O=c1[nH]c2ccccc2n1CCCN1CCC(n2c(=O)[nH]c3cc(Cl)ccc32)CC1`, the Potency was 11.2 µM (active).
Take `O=c1[nH]c2ccccc2n1C1CCN(CCCC(c2ccc(F)cc2)c2ccc(F)cc2)CC1`: the Potency result was “inactive”.

A further assay relates to PAD. Described as above. Particulars: P. falciparum in erythrocytes, SYBR Green DNA, 72 h; series mostly up to 28.7 µM. In outline:
as §1
With `CC1OC(C)OC(C)O1` (configuration not stated), the Potency entry is “inactive”.
For `O=c1[nH]c2ccccc2n1CCCN1CCC(n2c(=O)[nH]c3cc(Cl)ccc32)CC1`, the Potency was 4.47 µM (active).
As to `O=c1[nH]c2ccccc2n1C1CCN(CCCC(c2ccc(F)cc2)c2ccc(F)cc2)CC1`, the Potency entry was “inactive”.
Take `C=C(C)[C@H]1Cc2c(ccc3c2O[C@@H]2COc4cc(OC)c(OC)cc4[C@@H]2C3=O)O1`: the Potency entry is “inactive”.

A further assay concerns PC15. Described as above. Particulars: P. falciparum in erythrocytes, SYBR Green DNA, 72 h; series mostly up to 28.7 µM. In outline:
as §1
`CC1OC(C)OC(C)O1` (configuration not stated): the Potency result is “inactive”.
Regarding `O=c1[nH]c2ccccc2n1CCCN1CCC(n2c(=O)[nH]c3cc(Cl)ccc32)CC1`, the Potency is 7.94 µM (active).
On the same count and under the same terms, in the case of `O=c1[nH]c2ccccc2n1C1CCN(CCCC(c2ccc(F)cc2)c2ccc(F)cc2)CC1` it was “inactive”; in that of `C=C(C)[C@H]1Cc2c(ccc3c2O[C@@H]2COc4cc(OC)c(OC)cc4[C@@H]2C3=O)O1`, “inactive”.

The next assay relates to PC26. The description is as above. The following applies: P. falciparum in erythrocytes, SYBR Green DNA, 72 h; series mostly up to 28.7 µM. The procedure, abridged: as §1
Consider `CC1OC(C)OC(C)O1` (configuration not stated), for which the Potency result was “inactive”.
Still for that read-out and setting: for `O=c1[nH]c2ccccc2n1CCCN1CCC(n2c(=O)[nH]c3cc(Cl)ccc32)CC1` the value was 6.75 µM (active); for `C=C(C)[C@H]1Cc2c(ccc3c2O[C@@H]2COc4cc(OC)c(OC)cc4[C@@H]2C3=O)O1`, “inactive”.

Another assay deals with PC49. The assay is described as above. The following applies: P. falciparum in erythrocytes, SYBR Green DNA, 72 h; series mostly up to 28.7 µM. In outline:
as §1
In the case of `CC1OC(C)OC(C)O1` (configuration not stated), the Potency result is “inactive”.
On to `O=c1[nH]c2ccccc2n1CCCN1CCC(n2c(=O)[nH]c3cc(Cl)ccc32)CC1`, for which the Potency result is “inactive”.
`O=c1[nH]c2ccccc2n1C1CCN(CCCC(c2ccc(F)cc2)c2ccc(F)cc2)CC1`: the Potency entry is “inactive”.
For `C=C(C)[C@H]1Cc2c(ccc3c2O[C@@H]2COc4cc(OC)c(OC)cc4[C@@H]2C3=O)O1`, the Potency entry was “inactive”.

A further assay deals with SC27B. Described as above. The following applies: P. falciparum in erythrocytes, SYBR Green DNA, 72 h; series mostly up to 28.7 µM. In outline: as §1
As for `CC1OC(C)OC(C)O1` (configuration not stated), the Potency result was “inactive”.
Same read-out and setting: for `O=c1[nH]c2ccccc2n1C1CCN(CCCC(c2ccc(F)cc2)c2ccc(F)cc2)CC1` the value was “inactive”; for `C=C(C)[C@H]1Cc2c(ccc3c2O[C@@H]2COc4cc(OC)c(OC)cc4[C@@H]2C3=O)O1`, “inactive”.

Another assay has as its system TAB109. The description is as above. The following applies: P. falciparum in erythrocytes, SYBR Green DNA, 72 h; series mostly up to 28.7 µM. In outline:
as §1
In the case of `CC1OC(C)OC(C)O1` (configuration not stated), the Potency entry was “inactive”.
On the same count and under the same terms, in the case of `O=c1[nH]c2ccccc2n1CCCN1CCC(n2c(=O)[nH]c3cc(Cl)ccc32)CC1` it was 5.01 µM (active); in that of `O=c1[nH]c2ccccc2n1C1CCN(CCCC(c2ccc(F)cc2)c2ccc(F)cc2)CC1`, “inactive”.
As for `C=C(C)[C@H]1Cc2c(ccc3c2O[C@@H]2COc4cc(OC)c(OC)cc4[C@@H]2C3=O)O1`, the Potency entry is “inactive”.

For a further assay, the system named is TAB113. Described as above. Particulars: P. falciparum in erythrocytes, SYBR Green DNA, 72 h; series mostly up to 28.7 µM. The procedure, abridged: as §1
Take `CC1OC(C)OC(C)O1` (configuration not stated): the Potency result is “inactive”.
For `O=c1[nH]c2ccccc2n1C1CCN(CCCC(c2ccc(F)cc2)c2ccc(F)cc2)CC1`, the Potency entry is “inactive”.
Still for that read-out and setting: in the case of `C=C(C)[C@H]1Cc2c(ccc3c2O[C@@H]2COc4cc(OC)c(OC)cc4[C@@H]2C3=O)O1` it was “inactive”.

The next assay concerns TAB165. The assay is described as above. The following applies: P. falciparum in erythrocytes, SYBR Green DNA, 72 h; series mostly up to 28.7 µM. In outline: as §1
As for `CC1OC(C)OC(C)O1` (configuration not stated), the Potency result was “inactive”.
As for `O=c1[nH]c2ccccc2n1CCCN1CCC(n2c(=O)[nH]c3cc(Cl)ccc32)CC1`, the Potency is 4.47 µM (active).
The same measure, in the same setting: for `C=C(C)[C@H]1Cc2c(ccc3c2O[C@@H]2COc4cc(OC)c(OC)cc4[C@@H]2C3=O)O1` the value was “inactive”.

A further assay deals with W2. Described as above. The following applies: P. falciparum in erythrocytes, SYBR Green DNA, 72 h; series mostly up to 28.7 µM. The procedure, abridged: as §1
For `CC1OC(C)OC(C)O1` (configuration not stated), the Potency result was “inactive”.
For the compound `O=c1[nH]c2ccccc2n1CCCN1CCC(n2c(=O)[nH]c3cc(Cl)ccc32)CC1`, the Potency was 6.75 µM (active).
Still for that read-out and setting: for `O=c1[nH]c2ccccc2n1C1CCN(CCCC(c2ccc(F)cc2)c2ccc(F)cc2)CC1` the value was 3.79 µM (active).

In the next assay the test system is CRL-7250. In words: qHTS assay to identify novel small-molecules to repurpose for Merkel cell carcinoma treatment (AID 1296009). Particulars: MCC and control cell lines, CellTiter-Glo viability, 72 h; series mostly up to 44.8 µM. The procedure, abridged:
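After compound transfer in DMSO, plates were kept 72 hr at 37 degree celsius. Luminescent ATP signal from CellTiter-Glo served as viability measure, normalized against DMSO and no-cell controls.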
On to `Nc1ccc(O)c(C(=O)O)c1`, for which the result was inactive.
On the same count and under the same terms, in the case of `CN(C)C(=N)N=C(N)N` it was “inactive”; in that of `NNCCc1ccccc1`, “inactive”; in that of `Cn1ccc2cc3c(cc21)CCN3C(=O)Nc1cccnc1`, “inactive [at 17.4 µM]”.
Turning to `O=c1[nH]c2ccccc2n1CCCN1CCC(n2c(=O)[nH]c3cc(Cl)ccc32)CC1`, the result was inactive.
For `Cc1ccc(-c2cc(C(F)(F)F)nn2-c2ccc(S(N)(=O)=O)cc2)cc1`, the compound was called inactive.
Regarding `CCCNC(=O)NS(=O)(=O)c1ccc(Cl)cc1`, the compound was classed as inactive.
For `CN(C)CCc1c[nH]c2ccc(C[C@H]3COC(=O)N3)cc12`, the compound was classed as inactive.
With `CN1CCC(=C2c3ccccc3C=Cc3ccccc32)CC1`, the call was inactive.
As for `CCCNCC(O)COc1ccccc1C(=O)CCc1ccccc1` (configuration not stated), the call was inactive.
As for `O=NN(CCCl)C(=O)NCCCl`, the result was inactive.
Take `CCN(CC)CCCC(C)Nc1ccnc2cc(Cl)ccc12` (configuration not stated): the outcome is “inactive [at 9.27 µM]”.
On the same count and under the same terms, in the case of `CNS(=O)(=O)Cc1ccc2[nH]cc(CCN(C)C)c2c1` it was “inactive”; in that of `C[C@H]1c2cccc(O)c2C(O)=C2C(=O)[C@]3(O)C(O)=C(C(N)=O)C(=O)[C@@H](N(C)C)[C@@H]3[C@@H](O)[C@@H]21`, “inactive”; in that of `CS(=O)(=O)OCCCCOS(C)(=O)=O`, “inactive”.
With `Nc1cc(-c2ccncc2)c[nH]c1=O`, the call was inactive.
Take `CO/N=C1\CN(c2nc3c(cc2F)c(=O)c(C(=O)O)cn3C2CC2)CC1CN` (configuration not stated): the compound was called inactive.
On the same count and under the same terms, in the case of `CN(N=O)C(=O)N[C@@H]1[C@@H](O)[C@H](O)[C@@H](CO)O[C@@H]1O` it was “inactive”; in that of `CC(C)Nc1cccnc1N1CCN(C(=O)c2cc3cc(NS(C)(=O)=O)ccc3[nH]2)CC1`, “inactive”.
Take `NC12CC3CC(CC(C3)C1)C2`: the result was inactive.
Turning to `CN1CCN(CCCN2c3ccccc3Sc3ccc(Cl)cc32)CC1`, the compound was classed as inactive.
For the compound `CN(C)[C@@H]1C(=O)C(C(N)=O)=C(O)[C@@]2(O)C(=O)C3=C(O)c4c(O)ccc(Cl)c4[C@@H](O)[C@H]3C[C@@H]12`, the compound was called inactive.
Turning to `CNCCc1ccccn1`, the outcome was inactive.
Take `CC(=O)Nc1nnc(S(N)(=O)=O)s1`: the call was inactive.
With `O=c1n(CCCN2CCN(c3cccc(Cl)c3)CC2)nc2ccccn12`, the call was inactive.
With `O=C(c1ccc(OCCN2CCCCC2)cc1)c1c(-c2ccc(O)cc2)sc2cc(O)ccc12`, the call was inactive.
Still for that read-out and setting: for `COC(c1ccccc1)(c1ccccc1)[C@H](Oc1nc(C)cc(C)n1)C(=O)O` the value was “inactive”; for `Cc1cnc(C(=O)NCCc2ccc(S(=O)(=O)NC(=O)NC3CCCCC3)cc2)cn1`, “inactive”.
On the same count and under the same terms, for `CCN(CCO)CCCC(C)Nc1ccnc2cc(Cl)ccc12` (configuration not stated) the value was “inactive [at 4.96 µM]”.
Same read-out and setting: in the case of `Cc1ccccc1C(OCCN(C)C)c1ccccc1` (configuration not stated) it was “inactive”; in that of `CCCN[C@H]1CCc2nc(N)sc2C1`, “inactive”; in that of `CCN(CC)C(=S)SSC(=S)N(CC)CC`, “inactive”.
With `NCCCC(O)(P(=O)(O)O)P(=O)(O)O`, the compound was classed as inactive.
As to `Cc1[nH]cnc1CN1CCc2c(c3ccccc3n2C)C1=O`, the outcome was inactive.
With `OCCN(CCO)c1nc(N2CCCCC2)c2nc(N(CCO)CCO)nc(N3CCCCC3)c2n1`, the call was inactive.
For the compound `COc1ccccc1OCC(O)COC(N)=O` (configuration not stated), the compound was classed as inactive.
Still for that read-out and setting: for `CN1CCC[C@@H]1Cc1c[nH]c2ccc(CCS(=O)(=O)c3ccccc3)cc12` the value was “inactive”.
